Inconclusive results are not listed. Where a call stands in place of a potency, no number is given. Unmarked numbers belong to inactive results. The source made the active and inactive calls. Calls come from the whole dose curve; as a rule, active = well fitted cell-killing curve with a large enough effect in the repeat runs; inconclusive = weak or mixed curves, or effect the other way; inactive = flat fitted curve, though single readings scatter.
Assay: cAMP Responsive Elements (CRE) small molecule agonists, cell-based qHTS assay: qHTS cell viability counter screen (AID 2060914);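 note: viability read after 3 h of compound exposure; nearly all actives have a fitted effect of over 50% in size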
Conditions: CRE-bla HEK293T viability, CellTiter-Glo luminescence, 5 h; series mostly up to 92.4 µM
Method in brief: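 CRE-bla HEK 293T cells, plated 18 h at 37 °C, were exposed to compounds for 3 h at 37 °C/5% CO2. Viability was then measured in the same wells by CellTiter-Glo luminescence after 30 min at room temperature.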
Potency is the fitted concentration of half-maximal effect.

SMILES	Potency	activity change, negative = cytotoxicity
CCN(CC)CCNC(=O)c1ccc(N)cc1	inactive	–
CCCCCCCCCCC[C@@H](C[C@@H]1OC(=O)[C@H]1CCCCCC)OC(=O)[C@H](CC(C)C)NC=O	inactive	–
CC(C)C(=O)OC(=O)C(C)C	inactive	–
CC(=O)O[C@]1(C(C)=O)CC[C@H]2[C@@H]3C=C(Cl)C4=CC(=O)CC[C@]4(C)[C@H]3CC[C@@]21C	inactive	–
O=S(=O)(O)c1cc(S(=O)(=O)O)c2c(N=Nc3ccccc3)c(O)ccc2c1	inactive	–
NC(=O)C1(N2CCCCC2)CCN(CCCN2c3ccccc3CCc3ccc(Cl)cc32)CC1	inactive	–
O=C1CCC(=O)O1	inactive	–
CC(=O)NS(=O)(=O)c1ccc(N)cc1	inactive	–
O=P(O)(O)Oc1ccccc1	inactive	–
CC1(C)Oc2ccc(C#N)cc2[C@@H](N2CCCC2=O)[C@@H]1O	inactive	–
CC(=O)C1(C)CC2=C(CCCC2(C)C)CC1C (centres undefined)	inactive	–
NC[C@H]1O[C@H](O[C@H]2[C@H](O)[C@@H](O[C@H]3O[C@H](CO)[C@@H](O)[C@H](N)[C@H]3O)[C@H](N)C[C@@H]2N)[C@H](N)[C@@H](O)[C@@H]1O	–	-6.94% [at 18.9 µM]
C=CCOc1nc(OCC=C)nc(OCC=C)n1	inactive	–
COCCCCCCCCOCCC[Si](C)(O[Si](C)(C)C)O[Si](C)(C)C	inactive	–
C=C(C)C(=O)OCCOC(=O)C(=C)C	inactive	–
O=c1cc(-c2ccccc2)oc2cc(O)cc(O)c12	inactive	–
C/C=C/C(=O)Oc1c(CCCCCC(C)C)cc([N+](=O)[O-])cc1[N+](=O)[O-]	inactive	–
O=C(O)c1ccc(O)cc1	inactive	–
FC(F)(Cl)C(F)(Cl)Cl	inactive	–
N[C@@H]1CONC1=O	inactive	–
O=S(=O)(O)c1ccc2cc(O)c(S(=O)(=O)O)cc2c1	inactive	–
CCCCCCCCCCCCCCCC[N+](C)(C)CCN(Cc1ccc(OC)cc1)c1ncccn1	26.6 µM (active)	–
OCCN1CCN(CCCN2c3ccccc3Sc3ccc(Cl)cc32)CC1	inactive	–
O=C1CCCCCCCCCCC(=O)OCCO1	inactive	–

— PubChem BioAssay (Tox21)
